From PubChem BioAssay
SW480 rerep = inducers of DNA re-replication in SW480 colon cancer cells | SW480 DNA re-replication, Hoechst DNA content imaging, 48 h | Potency, µM (doses to about 46.1 µM), most hits filed as activators | actives 1.8% (n = 340,000) | AID 624297; note: nearly all actives have a fitted effect of over 55% in size
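250 cells/well; 23 nL cpd via pin tool; 48 hr, 37 C, 5% CO2; Hoechst 40 min; imager read of total nuclear intensity, ex 405/em 500-530 nm.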
KB-3-1 cytotox = KB-3-1 parental cell cytotoxicity | AID 1347075 | Potency, µM (top dose mostly 46.1 µM), hits mostly cytotoxic | KB-3-1 viability, CellTiter-Glo ATP luminescence, 72 h | actives 1.4% (n = 400,000); note: nearly all actives have a fitted effect of over 60% in size
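Luminescent ATP read-out (CellTiter-Glo) measures survival of drug-naive KB-3-1 cells after 72 h compound exposure at 37 °C. Titration series was screened from lowest to highest concentration, with DMSO vehicle plates as background controls.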
HT1080 IDH1KD tx = toxicity to HT-1080 IDH1 knockdown cells (counter line). HT-1080 IDH1 knockdown viability, ATP luminescence, 48 h. Potency, µM (titrated, usually from 46.1 µM), hits mostly cytotoxic. actives 2% (n = 360,000). AID 686971
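Using the IDH1-knockdown HT-1080 line run in the same batch and compound series as the NT line, viability after 48 h at 37 °C was determined by CellTiter-Glo luminescence and expressed as % activity.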
KB-V1 MDR tox = KB-V1 MDR subline cytotoxicity; actives 3.4% (n = 400,000); Potency, µM (series often up to 46.1 µM), most hits filed as cytotoxic; KB-V1 MDR cells viability, CellTiter-Glo, 72 h; AID 1347076; note: nearly all actives have a fitted effect of over 60% in size
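KB-V1 MDR subline cells in DMEM (phenol-red free, 10% FBS) exposed to compounds in qHTS concentration series for 72 h at 37 degrees C. Viability read by CellTiter-Glo luminescence; concentration-effect curves fitted after normalization and correction.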
MCF10A rerep = DNA re-replication induction in MCF 10a cells; MCF 10A DNA re-replication, Hoechst nuclear intensity, 48 h; Potency, µM (titrated, usually from 46.1 µM), most hits filed as activators; actives 2.9% (n = 350,000); note: nearly all actives have a fitted effect of over 50% in size
HT1080-NT tox = kills 2HG-producing HT-1080-NT fibrosarcoma cells | HT-1080-NT fibrosarcoma viability, CellTiter-Glo ATP luminescence, 48 h | Potency, µM (highest dose often 46.1 µM), usual class: cytotoxic | actives 1.6% (n = 360,000);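 note: NT is the 2HG producing partner of a matched IDH1 knockdown line; nearly all actives have a fitted effect of over 55% in size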
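A 48-hour cytotoxicity screen used HT-1080-NT cells plated 2 hours before compound delivery. ATP-based CellTiter-Glo luminescence measured viability, normalized to DMSO and no-cell controls.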
Each line names hits and unclear results; the compound was inactive in the other large screens. Hits are enriched below; roughly 8% of the tested compounds scored in any of these assays. Calls come from the whole dose curve; as a rule, active = well fitted curve in the direction sought with a large enough effect; inconclusive = small, poorly fitted or top-dose-only effect, or another doubt; inactive = no such curve, though single readings can be large; an effect the other way counts as inactive or inconclusive.

CCOC(=O)[C@]12CCC=C1N(Cc1cccc3ccccc13)C(=O)[C@H](CC(=O)NCCCCc1ccccc1)C2	KB-3-1 cytotox inconclusive, KB-V1 MDR tox 16µM (no result: SW480 rerep, MCF10A rerep)
CC1(C)Cc2ccccc2C(Nn2cnnc2)=N1	none
CCOc1ccc(NC(=O)CCN2CCN(c3ccccc3F)CC2)cc1	SW480 rerep 18.4µM, KB-3-1 cytotox inconclusive, HT1080 IDH1KD tx inconclusive, KB-V1 MDR tox inconclusive, MCF10A rerep inconclusive, HT1080-NT tox inconclusive
CCOc1cc(-c2c(C)c(CC)nc(N)c2C#N)ccc1O	KB-3-1 cytotox inconclusive, HT1080 IDH1KD tx inconclusive, KB-V1 MDR tox 18µM, MCF10A rerep inconclusive
CCCCn1c(-c2ccc(Cl)c(Cl)c2)nc2cc3[nH]c(=O)c(C(C)C)nc3cc21	MCF10A rerep 14.6µM
Cc1cc(=O)[nH]c(SCCCOc2ccc(F)cc2)n1	KB-V1 MDR tox 18.4µM
Cc1ccc(NC(=S)N(CCCN2CCCC2)Cc2cccn2Cc2ccc(Cl)cc2)cc1C	KB-3-1 cytotox inconclusive, MCF10A rerep inconclusive
CC1Cc2ccccc2N1c1ncnc2c1nnn2Cc1ccccc1Cl (centres undefined)	none
CCOC(=O)C1=C(C)OC(N)=C(C#N)C1c1cc(OC)c2c(c1)OCO2 (centres undefined)	KB-3-1 cytotox inconclusive
COc1ccc(C(=O)Nc2ccc(S(=O)(=O)N3CCOCC3)cc2)cc1	none
COC(=O)[C@@]1(Cc2ccccc2)[C@H]2C(=O)N(C)C(=O)[C@H]2[C@H]2CN=C(SCc3ccc(C#N)cc3)N21	SW480 rerep 3.66µM
CCOC(=O)c1c(C)[nH]c(C(=O)OCc2ccc(F)cc2)c1C	none
Cc1cc(OCC(=O)NC2CCN(Cc3ccccc3)CC2)c2c(C)c(C)c(=O)oc2c1	none
CCCCCCCCN1C(=O)C(O)=C(C(C)=O)C1c1ccccn1 (centres undefined)	KB-V1 MDR tox 16µM
O=c1c2cc(NC(=S)NCc3cccnc3)ccc2nc2n1CCCCC2	HT1080 IDH1KD tx inconclusive, MCF10A rerep inconclusive
COc1cc(C(=O)Nc2cccc(-c3nnc(-c4ccco4)o3)c2)ccc1OC(C)=O	KB-V1 MDR tox 21µM, MCF10A rerep inconclusive
COc1ccc(/C=N/NC(=O)C(C)n2cnc3ccccc3c2=O)cc1 (centres undefined)	none
CC(=O)Oc1ccc(N2C(=O)C3C4C=CC(CO)(O4)C3C2=O)cc1 (centres undefined)	SW480 rerep inconclusive, MCF10A rerep inconclusive
CCn1nc(NC(=O)c2ccncc2)c2cc3ccc(C)cc3nc21	HT1080 IDH1KD tx inconclusive, KB-V1 MDR tox 9.2µM, MCF10A rerep inconclusive
CCCn1c(SCC(=O)Nc2ccccc2N2CCOCC2)nc2c1c(=O)n(C)c(=O)n2C	none
COc1ccccc1N1CCN(C(c2ccccc2Cl)c2nnnn2C(C)(C)C)CC1 (centres undefined)	SW480 rerep inconclusive, KB-3-1 cytotox inconclusive, HT1080 IDH1KD tx inconclusive, KB-V1 MDR tox inconclusive
O=C(COC(=O)C12CC3CC(CC(C3)C1)C2)Nc1ccccc1F	none
Cc1ccc(N2C(=O)C3C4C=CC(CNC(=S)N5CCN(c6cccc(C)c6)C(C)C5)(O4)C3C2=O)cc1 (centres undefined)	SW480 rerep 10µM, KB-3-1 cytotox inconclusive, KB-V1 MDR tox inconclusive, MCF10A rerep 21µM
O=[N+]([O-])c1ccc(-n2nnnc2-c2ccccc2)cc1	MCF10A rerep inconclusive
CN(C)S(=O)(=O)c1cccc(NC(=S)N/N=C/c2ccco2)c1	none
Cc1ccc(C#N)c(SCc2nnc(-c3ccc(Cl)cc3)o2)n1	SW480 rerep 2.3µM, KB-V1 MDR tox 12µM, MCF10A rerep 0.73µM
CC(C)N(C(=O)[C@H]1C[C@H](CC(=O)NCCC2=CCCCC2)C(=O)N2CCc3c([nH]c4cc(-c5ccco5)ccc34)[C@]12C)C(C)C	KB-3-1 cytotox 23.1µM, HT1080 IDH1KD tx inconclusive, KB-V1 MDR tox inconclusive
O=C(Nc1ccc(F)c(F)c1)C1CCN(S(=O)(=O)c2cccs2)CC1	KB-V1 MDR tox 16µM
FC(F)(F)c1cccc(NC(=S)N(CCCN2CCCC2)Cc2cccn2Cc2ccc(Cl)cc2)c1	SW480 rerep inconclusive, KB-3-1 cytotox inconclusive, HT1080 IDH1KD tx 23µM, KB-V1 MDR tox inconclusive, MCF10A rerep inconclusive, HT1080-NT tox inconclusive
COc1ccc(-n2c(CNc3ccc(C)cc3)nnc2SCc2ccccc2)cc1	KB-V1 MDR tox inconclusive, MCF10A rerep inconclusive
O=C(Nc1ccc(N2CCOCC2)cc1)c1ccc2ncsc2c1	none
COc1ccc(S(=O)(=O)N2CCOCC2)cc1NC(=O)/C=C/c1ccccc1	none
Cn1c(=O)n(Cc2ccccc2)c(=O)c2c1nc1n2CCN1Cc1ccco1	SW480 rerep inconclusive, MCF10A rerep 0.73µM
Cc1nn(-c2ccccc2)c(C)c1S(=O)(=O)O	HT1080-NT tox inconclusive
COc1ccc(-c2sc3cc(OC)ccc3c2-c2ccc(OCCN3CCOCC3)cc2)cc1	SW480 rerep inconclusive, MCF10A rerep 3.7µM, HT1080-NT tox inconclusive
COc1ccc(NC(=O)c2oc3ccccc3c2NC(=O)C2CC2)cc1	KB-V1 MDR tox 10µM
CCc1nc(Sc2nc(C)cc(C)n2)c2oc3ccccc3c2n1	SW480 rerep inconclusive, KB-3-1 cytotox inconclusive, HT1080 IDH1KD tx inconclusive, KB-V1 MDR tox 16.4µM, MCF10A rerep inconclusive, HT1080-NT tox inconclusive
CC1CCN(Cc2c(C(=O)N/N=C/c3ccccc3O)nnn2-c2nonc2N)CC1	KB-3-1 cytotox 5.17µM, HT1080 IDH1KD tx 5.17µM, KB-V1 MDR tox inconclusive, HT1080-NT tox inconclusive
O=C(COC(=O)c1cc([N+](=O)[O-])ccc1N1CCOCC1)Nc1ccc(Cl)cc1	KB-V1 MDR tox inconclusive
COc1ccc(NC(=O)c2cc(C3CCCCN3C(=O)Cc3ccc(N(C)C)cc3)on2)c(C)c1 (centres undefined)	none (no result: SW480 rerep, MCF10A rerep)
CC1(C)Cc2c(sc(NC(=O)COc3ccc(Cl)cc3Cl)c2C(N)=O)C(C)(C)N1	SW480 rerep inconclusive, MCF10A rerep 23µM
COc1ccc(S(=O)(=O)NCC(=O)N(CC(=O)NCc2ccccc2)Cc2ccco2)cc1	none
